From article PMC11006913

These sequences were tested against HOXB6 (Homo sapiens, UniProt P17509 132-218, K202E) (assay: PBM; 200 nM protein, PBS). Conditions: dsDNA, one strand shown.
HOXB6, sequence (P17509 132-218 K202E): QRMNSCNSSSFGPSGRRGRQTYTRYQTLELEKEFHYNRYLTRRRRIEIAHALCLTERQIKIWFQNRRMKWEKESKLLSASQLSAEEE

Sequence	binding signal
CTCGGCTC	9.06 upbm affinity estimate (log intensity, higher = more binding, comparable within an allelic series)
CCGGGGCA	8.98 upbm affinity estimate (log intensity, higher = more binding, comparable within an allelic series)
AGTTATTG	9.58 upbm affinity estimate (log intensity, higher = more binding, comparable within an allelic series)
TGACTTAA	9.69 upbm affinity estimate (log intensity, higher = more binding, comparable within an allelic series)
AGGCGGAC	9.08 upbm affinity estimate (log intensity, higher = more binding, comparable within an allelic series)
CCAGCGGA	9.05 upbm affinity estimate (log intensity, higher = more binding, comparable within an allelic series)
GAGAGGGC	8.82 upbm affinity estimate (log intensity, higher = more binding, comparable within an allelic series)
GGCGTGGA	9.09 upbm affinity estimate (log intensity, higher = more binding, comparable within an allelic series)
AGTCCTCC	9.17 upbm affinity estimate (log intensity, higher = more binding, comparable within an allelic series)
CGTTGCCC	9.13 upbm affinity estimate (log intensity, higher = more binding, comparable within an allelic series)
CTCCTCGC	9.02 upbm affinity estimate (log intensity, higher = more binding, comparable within an allelic series)
AGGGAGGA	9.04 upbm affinity estimate (log intensity, higher = more binding, comparable within an allelic series)
CCGGAGCG	9.07 upbm affinity estimate (log intensity, higher = more binding, comparable within an allelic series)
GGCGGCAC	9.08 upbm affinity estimate (log intensity, higher = more binding, comparable within an allelic series)
ACCGTTAA	9.66 upbm affinity estimate (log intensity, higher = more binding, comparable within an allelic series)
AATGTTGT	9.62 upbm affinity estimate (log intensity, higher = more binding, comparable within an allelic series)
AAGGGACC	9.07 upbm affinity estimate (log intensity, higher = more binding, comparable within an allelic series)
CCACGGAC	9.01 upbm affinity estimate (log intensity, higher = more binding, comparable within an allelic series)
CTGGTCCC	9.06 upbm affinity estimate (log intensity, higher = more binding, comparable within an allelic series)
CCCGGTAG	9.07 upbm affinity estimate (log intensity, higher = more binding, comparable within an allelic series)

Sequence	binding signal
AATAGTTC	9.51 upbm affinity estimate (log intensity, higher = more binding, comparable within an allelic series)
CGGTAGGC	9.06 upbm affinity estimate (log intensity, higher = more binding, comparable within an allelic series)
TCTCATAA	9.55 upbm affinity estimate (log intensity, higher = more binding, comparable within an allelic series)
CCGAGCGC	9.06 upbm affinity estimate (log intensity, higher = more binding, comparable within an allelic series)
CCCTCCGA	9.02 upbm affinity estimate (log intensity, higher = more binding, comparable within an allelic series)
GGTTTTTA	9.65 upbm affinity estimate (log intensity, higher = more binding, comparable within an allelic series)
CCCAGCTC	9.08 upbm affinity estimate (log intensity, higher = more binding, comparable within an allelic series)
GCTTGCCC	9.05 upbm affinity estimate (log intensity, higher = more binding, comparable within an allelic series)
ATTTCATA	9.65 upbm affinity estimate (log intensity, higher = more binding, comparable within an allelic series)
CTGCCTGC	9.03 upbm affinity estimate (log intensity, higher = more binding, comparable within an allelic series)
TCCTAGGA	9.13 upbm affinity estimate (log intensity, higher = more binding, comparable within an allelic series)
AATGATTG	9.68 upbm affinity estimate (log intensity, higher = more binding, comparable within an allelic series)
AATTTCGG	9.51 upbm affinity estimate (log intensity, higher = more binding, comparable within an allelic series)
GCACGTGC	9.35 upbm affinity estimate (log intensity, higher = more binding, comparable within an allelic series)
TAATGGAA	9.72 upbm affinity estimate (log intensity, higher = more binding, comparable within an allelic series)
AGCCTAGG	9.04 upbm affinity estimate (log intensity, higher = more binding, comparable within an allelic series)
AAAAAAAT	9.72 upbm affinity estimate (log intensity, higher = more binding, comparable within an allelic series)
CGCACACC	9.16 upbm affinity estimate (log intensity, higher = more binding, comparable within an allelic series)
AAATGGTC	9.65 upbm affinity estimate (log intensity, higher = more binding, comparable within an allelic series)
CAACATAA	9.7 upbm affinity estimate (log intensity, higher = more binding, comparable within an allelic series)
